Shown are actives, neighbours in structure and some others; about 12% of the full set was active somewhere.
G9a block: G9a (human) methyltransferase inhibition; Q96KQ7; G9a H3K9 monomethylation, AlphaScreen, 2 h; Potency, µM (titrated, usually from 102 µM), actives largely listed as inhibitors; actives 8.8% (n = 350,000); AID 504332; further: nearly all actives have a fitted effect of over 75% in size
Target sequence (Q96KQ7 913-1193 limits assumed): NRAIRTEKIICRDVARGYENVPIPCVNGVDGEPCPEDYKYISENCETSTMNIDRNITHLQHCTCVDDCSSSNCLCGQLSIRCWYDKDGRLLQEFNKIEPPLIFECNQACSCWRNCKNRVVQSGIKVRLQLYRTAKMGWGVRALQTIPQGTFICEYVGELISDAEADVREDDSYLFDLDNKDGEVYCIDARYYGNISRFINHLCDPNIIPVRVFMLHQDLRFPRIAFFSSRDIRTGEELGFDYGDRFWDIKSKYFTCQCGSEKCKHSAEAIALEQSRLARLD
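G9a (20 nM) was preincubated 15 min with compound, then reacted 2 h at room temperature with 500 nM biotin-H3K9 peptide and 20 µM SAM. Monomethyl-H3K9 detected by AlphaScreen using anti-H3K9me1 antibody.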
HP1b chromo inh: inhibitors of HP1-beta chromodomain binding to methylated histone tails; Potency, µM (titrated, usually from 114 µM), hits mostly inhibitors; AID 540317; actives 0.56% (n = 390,000); AlphaScreen HP1-beta / biotin-H3K9me3 peptide binding; further: nearly all actives have a fitted effect of over 70% in size
Target sequence (P83916 whole entry, looked up): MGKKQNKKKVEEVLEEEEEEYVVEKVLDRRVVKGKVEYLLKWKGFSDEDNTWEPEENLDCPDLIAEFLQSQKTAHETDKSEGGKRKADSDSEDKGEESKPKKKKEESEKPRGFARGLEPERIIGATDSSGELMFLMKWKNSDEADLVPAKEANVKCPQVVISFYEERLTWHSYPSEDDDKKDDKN
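Compound inhibition of the preformed complex between 50 nM HP1-beta and 50 nM biotinylated H3K9me3 peptide was read by AlphaScreen. Buffer was PBS pH 7.4 with 0.01% Tween-20. Incubations ran 30 min at room temperature, with 10 ug/mL donor/acceptor beads.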
BAZ2B block: inhibitors of human BAZ2B bromodomain; Q9UIF8; AlphaScreen BAZ2B-H3K14Ac peptide displacement; Potency, µM (titrated, usually from 114 µM), actives largely listed as inhibitors; actives 4.4% (n = 360,000); further: nearly all actives have a fitted effect of over 60% in size
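Protein-peptide AlphaScreen: BAZ2B 50 nM, b-H3K14Ac 50 nM, 1x PBS pH 7.4 + 0.01% Tween-20. Preincubation 30 min RT; cpd 30 min RT (top 110 uM); beads 20 min RT, light-protected.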
Sfp PPTase inh: inhibitors of Bacillus subtilis Sfp phosphopantetheinyl transferase | AID 1490 | actives 3.5% (n = 310,000) | Q9F4F7 | Biochemical Sfp PPTase activity, qHTS | Potency, µM, usual class: inhibitors;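 further: the enzyme is Sfp with the accession as filed and its product quenches rhodamine fluorescence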
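Reaction rates are the 30-min fluorescence difference (ex 525, em 598 nm) in wells containing 15 nM Sfp, 5 uM rhodamine-CoA and 12.5 uM BHQ-2-YbbR at pH 7.6 with 10 mM MgCl2.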
JMJD2A Tudor inh: JMJD2A Tudor domain (human) inhibition | AlphaScreen JMJD2A-Tudor / H3K4me3 peptide binding | Potency, µM (series often up to 114 µM), actives largely listed as inhibitors | actives 4.4% (n = 390,000) | AID 504339; further: nearly all actives have a fitted effect of over 50% in size
Of the large screens only hits and unclear results are named; the others gave an inactive call. The call rests on the fitted dose curve; in most records, active means well fitted curve in the direction sought with a large enough effect; inconclusive means small, poorly fitted or top-dose-only effect, or another doubt; inactive means no such curve, though single readings can be large; an effect the other way counts as inactive or inconclusive.

CC(=O)[C@@H]1[C@H]2[C@H](C(=O)[C@H]3OC[C@@H]2O3)[C@H]2C=Cc3ccccc3N21	Sfp PPTase inh 45µM (no result: G9a block, HP1b chromo inh, BAZ2B block, JMJD2A Tudor inh)
CCOc1ccc(C2C=C(c3cccc(OC)c3)Nc3nnnn32)cc1 (centres undefined)	none (no result: Sfp PPTase inh)
O=C(OCCCC(=O)N1CCOCC1)c1ccccc1	none
CCCC(C(=O)NCc1ccco1)N(C(=O)CNS(=O)(=O)c1ccc(Cl)cc1)C1CCCC1 (centres undefined)	G9a block inconclusive, BAZ2B block inconclusive
Cc1sc2ncn(CC(=O)N3CCN(c4ccccn4)CC3)c(=O)c2c1S(=O)(=O)N1CCCCC1	none
CNCCCOc1ccc(C)cc1Br	G9a block inconclusive, HP1b chromo inh inconclusive, BAZ2B block 56.2µM, JMJD2A Tudor inh 3.16µM
COCCNC(=S)N/N=C(\C)c1ccc(C)c([N+](=O)[O-])c1	JMJD2A Tudor inh inconclusive
CCC1Nc2ncnc(N3CCN(c4ccccc4)CC3)c2N(Cc2ccc(OC)cc2)C1=O (centres undefined)	BAZ2B block inconclusive, JMJD2A Tudor inh inconclusive (no result: Sfp PPTase inh)
CC1=NN(c2ccccc2)C(=O)/C1=C\C=C1/N(C)c2ccccc2C1(C)C	G9a block 11.2µM, HP1b chromo inh inconclusive, BAZ2B block 10µM, JMJD2A Tudor inh 31.6µM
CCOC1=C/C(=C/c2c(N)n3nc(CC(=O)N4CCCCC4)sc3nc2=O)C=CC1=O	G9a block 50.1µM, BAZ2B block inconclusive, JMJD2A Tudor inh inconclusive
Cc1ccc(OCC(=O)NCC(=O)OCc2cc(=O)n3nc(C)sc3n2)cc1	none (no result: Sfp PPTase inh)
O=C(CSc1ccc2ccccc2c1)NCCc1ccc(O)c(O)c1	G9a block 2.51µM, HP1b chromo inh 79.4µM, Sfp PPTase inh 25.1µM, JMJD2A Tudor inh 7.94µM (no result: BAZ2B block)
O=C(OCc1nnc(-c2ccccc2)o1)c1ccc(CO)cc1	none
N#C/C(=C\c1c(Oc2ccc(Br)cc2)nc2ccccn2c1=O)c1nc2ccccc2s1	G9a block 2.82µM (no result: Sfp PPTase inh)
COc1cc(/C=C/C(=O)O)cc(Br)c1O	BAZ2B block inconclusive
C#CCOc1c(Cl)cc(/C=C2/C(=O)ON=C2C)cc1OC	G9a block 40µM, Sfp PPTase inh 56µM
COc1cc(OC)cc(-n2c(=O)c3sccc3n(Cc3cc(=O)n4c(C)cccc4n3)c2=O)c1	none (no result: Sfp PPTase inh)
COc1ccc(NC(=S)NCCc2ccc(Cl)cc2)c(OC)c1	BAZ2B block inconclusive
Cc1cc([N+](=O)[O-])nn1CC(=O)N/N=C/c1ccc(O)cc1O	BAZ2B block 89µM, JMJD2A Tudor inh inconclusive
COc1ccc(CC(=O)Nc2ncc([N+](=O)[O-])s2)cc1OC	G9a block 11µM, HP1b chromo inh 28µM, Sfp PPTase inh 25µM, JMJD2A Tudor inh inconclusive
Cc1cc(=O)oc2cc(NC(=O)C(CCCN=C(N)N)NC(=O)OCc3ccccc3)ccc12 (centres undefined)	G9a block inconclusive
CCN1CCN(C(=S)NCc2ccc(C)cc2)CC1	none
CCN1C(=NCCc2cccs2)N[C@@H](CCc2ccccc2)[C@H](C(=O)NCCc2cccs2)[C@H]1C	none (no result: HP1b chromo inh, JMJD2A Tudor inh)
Cc1ccc(Nc2c(-c3ccc(C)o3)nc3cnccn23)cc1	G9a block 32µM, HP1b chromo inh inconclusive, BAZ2B block inconclusive, Sfp PPTase inh 10µM, JMJD2A Tudor inh 40µM
COc1ccc(NC(=O)CCCS(=O)(=O)c2nc(-c3ccc(OC)c(OC)c3)cc(C(F)(F)F)n2)cc1OC	G9a block 16µM (no result: Sfp PPTase inh)
CC1OC(OCC2OC(Oc3c(-c4ccc(OCCO)c(OCCO)c4)oc4cc(OCCO)cc(O)c4c3=O)C(O)C(O)C2O)[C@@H](O)C(O)C1O (some centres undefined)	none (no result: HP1b chromo inh, BAZ2B block, JMJD2A Tudor inh)
CCOC(=O)C1CCN(S(=O)(=O)c2ccc3[nH]c4c(c3c2)CCCC4)CC1	G9a block inconclusive, HP1b chromo inh inconclusive, BAZ2B block inconclusive, JMJD2A Tudor inh 22µM
C=CCNC(=O)C1CCN(S(C)(=O)=O)CC1	none
COc1ccc(/C=C/C(=O)Nc2sc(Cc3ccccc3)c(C)c2C(N)=O)cc1	none
O=C(NCc1ccco1)c1sc(=S)n2c1[nH]c(=O)c1ccccc12	G9a block 22.4µM, HP1b chromo inh inconclusive, BAZ2B block inconclusive, Sfp PPTase inh 44.7µM, JMJD2A Tudor inh 50.1µM
COc1ccc(C(O)P(=O)(OCC(C)C)OCC(C)C)c(OC)c1 (centres undefined)	none
O=C(/C=C/c1ccco1)Nc1sc2c(c1C(=O)O)CCC2	G9a block inconclusive, BAZ2B block inconclusive, Sfp PPTase inh 50µM, JMJD2A Tudor inh inconclusive
COc1ccc(O)c(CN2CCCC(N3CCN(c4ccccc4OC)CC3)C2)c1 (centres undefined)	none
Cc1ccccc1CN1CCN(C/C=C/c2ccccc2)CC1	G9a block inconclusive, HP1b chromo inh inconclusive, Sfp PPTase inh inconclusive, JMJD2A Tudor inh 3.16µM
O=C1C(=O)N(Cc2ccco2)C(c2cccc(Cl)c2)/C1=C(\O)c1ccc2c(c1)OCCO2 (centres undefined)	G9a block inconclusive, BAZ2B block inconclusive, Sfp PPTase inh inconclusive, JMJD2A Tudor inh 79µM
COc1ccc(-c2nn(-c3ccccc3)cc2C(=O)Nc2nccs2)cc1	none
CC(=O)Nc1nc(C)nc(-c2ccccc2OC(C)=O)n1	none
Cc1[nH]c(=O)[nH]c1C(=O)CCCCC(=O)O	G9a block 1.6µM, BAZ2B block 0.89µM, JMJD2A Tudor inh 0.89µM
CN(C)c1ccc(/C=N/NC(=O)c2ccccn2)cc1	BAZ2B block inconclusive (no result: G9a block)
O=C(Nc1ncc2c(n1)CC(c1ccco1)CC2=O)c1ccco1 (centres undefined)	Sfp PPTase inh 32µM
Cc1cccc(NC2(C(=O)O)CCCC2)c1	JMJD2A Tudor inh 35µM (no result: G9a block, BAZ2B block, Sfp PPTase inh)
O=C1/C(=N/n2cnnc2)c2ccccc2N1Cc1ccccc1	G9a block inconclusive, Sfp PPTase inh 44.7µM (no result: HP1b chromo inh, JMJD2A Tudor inh)
CCOC(=O)N1CCC(N(C(=O)Nc2ccc(Cl)c(Cl)c2)C(C)CC)CC1 (centres undefined)	none
COc1ccc(C(=O)CN2CCN(c3ccc(Cl)cc3)CC2)cc1OC	G9a block 22µM, Sfp PPTase inh 79µM
COc1ccccc1NC(=O)c1ccc(N)cc1	G9a block inconclusive
Cc1cc(CC(=O)O)c(C)cc1CC(=O)O	none
COc1ccc(OC)c(Nc2nc(-c3sc(NC(=O)CC(C)C)nc3C)cs2)c1	G9a block 8.9µM, HP1b chromo inh inconclusive, BAZ2B block inconclusive, JMJD2A Tudor inh 45µM
Cc1ccc(S(=O)(=O)NNC(=O)C2CC=CCC2C(=O)O)cc1 (centres undefined)	none
Cc1ccc(S(=O)(=O)/N=C2/NC(=O)/C(=C/c3ccccc3)S2)cc1	G9a block 50µM, BAZ2B block inconclusive
NS(=O)(=O)c1ccc(Nc2ccccc2)c([N+](=O)[O-])c1	G9a block inconclusive, BAZ2B block inconclusive
CCOC(=O)C1CCN(S(=O)(=O)c2ccc3[nH]c(=O)c(=O)[nH]c3c2)CC1	none
O=C1C=CC(=O)N1c1ccc2c(c1)C(NC(=O)C(F)(F)F)c1ccccc1-2 (centres undefined)	HP1b chromo inh 12.6µM, JMJD2A Tudor inh 7.94µM (no result: G9a block, BAZ2B block, Sfp PPTase inh)
Cc1ccc(C)c(N2CCN(CCCc3ccccc3)CC2)c1	none
O=C(Cc1ccccc1)NC(C(=O)O)C(O)c1ccc([N+](=O)[O-])cc1 (centres undefined)	none
COc1cccc(NC(=O)c2cc(-c3ccco3)nc3ccccc23)c1	JMJD2A Tudor inh inconclusive (no result: G9a block, BAZ2B block, Sfp PPTase inh)
COc1cc(SC)ccc1C(=O)N1CCC(Cc2ccccc2)CC1	G9a block 10µM (no result: HP1b chromo inh, BAZ2B block, JMJD2A Tudor inh)
Cc1cc(NC(=O)c2cc([N+](=O)[O-])cc([N+](=O)[O-])c2)no1	none
